Screening results from PubChem BioAssay.
This is a sample that favours compounds with a hit; in the whole collection about 18% have one here.
IL-1B inflam inh – qHTS for Inhibitors of Inflammasome Signaling: IL-1-beta AlphaLISA Primary Screen; THP-1 LPS/ATP IL-1B secretion, AlphaLISA, 16 h; stronger effect = lower value; activity change, % at 57.5 µM; 4.7% of 360,000 active; in the data active = activity change below about -50%; inconclusive = mostly about -30% to -49%
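THP-1 cells pretreated 1 hr with compounds (up to 57.5 uM final), then stimulated with LPS (250 ng/mL final) plus ATP (1.25 mM final); secreted IL-1B measured by AlphaLISA after 16 hr, decreased signal indicating inhibition.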
TDP1 inh – qHTS Assay for Inhibitors of Tyrosyl-DNA Phosphodiesterase (TDP1); Tyrosyl-DNA phosphodiesterase 1 (Homo sapiens), Q9NUW8; 0.28% of 350,000 active; AID 485290, 2010; Potency, µM (doses to about 130 µM), usual class: inhibitors; recombinant TDP1, AlphaScreen DNA substrate cleavage; note: nearly all actives have a fitted effect of over 40% in size
Target sequence (Q9NUW8 whole entry, looked up): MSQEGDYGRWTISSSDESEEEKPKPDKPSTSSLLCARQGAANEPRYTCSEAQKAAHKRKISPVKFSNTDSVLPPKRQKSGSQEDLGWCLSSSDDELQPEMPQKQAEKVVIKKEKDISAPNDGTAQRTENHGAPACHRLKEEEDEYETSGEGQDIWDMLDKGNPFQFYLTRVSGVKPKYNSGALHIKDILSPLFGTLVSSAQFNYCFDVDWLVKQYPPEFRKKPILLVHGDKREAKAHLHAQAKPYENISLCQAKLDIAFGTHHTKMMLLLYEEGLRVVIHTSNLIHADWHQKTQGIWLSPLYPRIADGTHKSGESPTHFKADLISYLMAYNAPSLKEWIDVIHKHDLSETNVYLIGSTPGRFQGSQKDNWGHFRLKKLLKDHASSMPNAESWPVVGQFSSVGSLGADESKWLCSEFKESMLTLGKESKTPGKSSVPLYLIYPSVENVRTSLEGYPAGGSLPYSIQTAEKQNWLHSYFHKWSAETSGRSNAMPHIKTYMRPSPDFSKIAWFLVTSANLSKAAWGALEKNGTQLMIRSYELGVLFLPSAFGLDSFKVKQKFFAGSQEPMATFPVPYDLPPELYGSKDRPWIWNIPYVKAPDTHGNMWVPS
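Tdp1 1 nM final; 15 min RT w/ cpd; substrate 15 nM, 5 min; beads 10 ug/ml, 10 min; AlphaScreen read. Neg ctrl: no enzyme.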
TGFb inhibitor – qHTS for Inhibitors of TGF-b; HepG2 CAGA-GFP TGF-b/SMAD3 reporter, GFP fluorescence, 18 h; TGF-beta stimulated, 500 pg/mL final; Potency, µM (series often up to 46.1 µM), usual class: inhibitors; 1.2% of 410,000 active; AID 588855, 2011; note: nearly all actives have a fitted effect of over 65% in size
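Using HEPG2 CAGA-GFP reporter cells at 1000 cells/well, we pinned test compounds, stimulated with recombinant TGF-beta (500 pg/mL final) and measured total well GFP after 18 h.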
TDP1 cell noCPT – qHTS for Inhibitors of human tyrosyl-DNA phosphodiesterase 1 (TDP1): qHTS in cells in absence of CPT; DT40 Tdp1-/- hTDP1 cells, no CPT, ATP luminescence, 48 h; Potency, µM (series often up to 46.2 µM), most hits filed as inhibitors; 15% of 420,000 active; AID 686978, 2013; note: nearly all actives have a fitted effect of over 55% in size
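Chicken DT40 Tdp1-/- cells complemented with human TDP1, screened without camptothecin (DMSO vehicle only), 400 cells/well. Compounds pin-transferred, cells incubated at 37 °C for at least 48 hr. Growth read as ATP-dependent luminescence (CellTiter-Glo, 30 min at RT).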
HepG2 tox – qHTS for Inhibitors of TGF-b: Cytotox Counterscreen; HepG2 CAGA-GFP viability, ATP luminescence, 18 h; Potency, µM (top dose mostly 46.1 µM), most hits filed as cytotoxic; 0.76% of 410,000 active; AID 588856, 2011
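CellTiter-Glo luminescence gave cytotoxicity after 18 hours at 37 degrees C. The cells were HepG2 CAGA-GFP in 1% FBS DMEM, stimulated with 500 pg/mL TGF-beta after compound addition. %Activity was normalised to no-cell wells (complete cell-killing) and DMSO (no toxicity), and curves were fitted and classified.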
DT40 TDP1 CPT – qHTS for Inhibitors of human tyrosyl-DNA phosphodiesterase 1 (TDP1): qHTS in cells in presence of CPT | 12% of 420,000 active | AID 686979, 2013 | chicken DT40 Tdp1-/-;hTDP1 cells + 20 nM CPT, ATP luminescence, 48 h | Potency, µM (doses to about 46.2 µM), actives largely listed as inhibitors; note: nearly all actives have a fitted effect of over 55% in size
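Chicken DT40 Tdp1-/- cells stably complemented with human TDP1 were seeded at 400 cells/well in medium containing 20 nM camptothecin, exposed to pin-transferred compounds, and grown at 37 °C for at least 48 hr. Viability was read as ATP luminescence.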
A number is an active result; i = inactive; ? = inconclusive; nt = no result shown; [ ] = remark or other dose. Unless noted, calls come from the whole dose curve; as a rule, active = well fitted curve in the direction sought with a large enough effect; inconclusive = small, poorly fitted or top-dose-only effect, or another doubt; inactive = no such curve, though single readings can be large; an effect the other way counts as inactive or inconclusive.

SMILES	IL-1B inflam inh	TDP1 inh	TGFb inhibitor	TDP1 cell noCPT	HepG2 tox	DT40 TDP1 CPT
COc1ccc(Nc2c(-c3ccc(N4CCOCC4)cc3)nc3ncccn23)cc1OC	nt	i	?	i	i	i
CN(C(=O)c1cc(S(=O)(=O)N2CCc3ccccc32)cn1C)C1CCCCC1	i	nt	i	18.4µM	i	20.6µM
CN(C)Cc1csc(NC(=O)Nc2ccccc2Oc2ccccc2)n1	-104	nt	?	?	i	?
Oc1ccccc1C1=NC(c2ccccc2)NC(c2ccccc2)C1 (configuration not stated)	?	nt	i	18µM	i	?
CCN(CC)C(=O)c1ccc2c(=O)n(Cc3ccc4c(c3)OCO4)c(=S)[nH]c2c1	i	nt	?	21µM	i	15µM
COc1cccc(-c2nnc(SCC(=O)N(C)c3ccccc3)o2)c1	nt	i	i	10.3µM	i	?
O=c1c2c(n3nnnc3n1-c1ccccc1)-c1ccccc1CC21CCCC1	i	i	i	?	i	2.31µM
C=CCC(C)(O)c1cccs1 (configuration not stated)	nt	i	nt	nt	nt	nt
O=C(O)c1cccc(NC(=O)c2cn(-c3ccccc3)nc2-c2cc3ccccc3o2)c1	i	i	i	?	i	?
Cc1ccnc(NC(=O)COc2ccc3c(c2)CCC3)c1	i	nt	i	i	i	i
COc1ccc(/C=C2\SC(=S)N(CCCCCC(=O)Nc3cc(C)on3)C2=O)cc1OC	i	i	i	i	i	i
Cc1ccnc2cc(Cl)c(Cl)cc12	nt	nt	i	?	i	?
CN(C)C(CNC(=O)c1cc(S(=O)(=O)N2CCOCC2)ccc1Cl)c1cccs1 (configuration not stated)	i	nt	i	21µM	i	?
CC(=O)Nc1ccc(NC(=O)CN2C(=O)CCc3cc(S(=O)(=O)N4CCCCC4)ccc32)cc1	nt	i	i	i	i	i
N#C/C(=C/c1ccccc1[N+](=O)[O-])c1nnc2n1CCCCC2	i	i	i	i	i	i
Brc1ccccc1CN1CCN(Cc2c[nH]c3ccccc23)CC1	-103	nt	?	1.5µM	i	0.52µM
Cc1cc(Nc2ccccc2)nc(N2CCOCC2)n1	i	i	i	i	i	i
Nc1[nH]c(=S)[nH]c(=O)c1N=O	nt	nt	i	i	i	i
O=C(N/N=C/c1ccc(N2CCOCC2)cc1)C1CC1	i	i	i	i	i	i
CC1CCCN(c2ccc(/C=C(\C#N)c3nn(-c4ccccc4)c(N)c3C#N)cc2[N+](=O)[O-])C1 (configuration not stated)	?	i	i	20.6µM	i	?
COc1ccc(/C=C/C(=O)c2ccc(O)cc2O)cc1OC	nt	i	nt	15µM	nt	?
CN(C)C(=O)CNC(=O)Cc1ccccc1	nt	nt	nt	i	nt	i
c1ccc2c(Nc3nc(-c4ccncc4)nc4ccccc34)cccc2c1	nt	nt	i	?	i	?
CCc1cc(-c2[nH]ncc2-c2ccc([N+](=O)[O-])cc2)c(O)cc1OC	?	nt	13µM	?	i	?
CCNc1oc(-c2ccc(COc3ccc(Cl)cc3)o2)nc1C#N	nt	i	i	?	i	?
SMILES	IL-1B inflam inh	TDP1 inh	TGFb inhibitor	TDP1 cell noCPT	HepG2 tox	DT40 TDP1 CPT
c1ccc2c(-c3ccc(OCCN4CCCCC4)cc3)c(-c3ccsc3)sc2c1	i	i	i	16µM	i	16µM
COc1ccc(C2c3ccc4ccccc4c3Oc3ncn(CCO)c(=N)c32)cc1OC (configuration not stated)	?	nt	i	21µM	i	23µM
Clc1ccc(Sc2cc(Cl)c(Cl)cc2Cl)cc1	nt	i	nt	nt	nt	nt
Cc1ccc(S(=O)(=O)c2nc(-c3ccco3)oc2SCc2ccc(F)cc2)cc1	nt	i	i	?	i	21µM
CCN(C(=O)CN1C(=O)NC2(CCCc3ccccc32)C1=O)c1ccc(F)cc1 (configuration not stated)	i	i	i	16.4µM	i	?
CCOC(=O)/C(=C/c1ccc(OC)cc1)NC(=O)c1ccco1	i	i	?	i	i	i
C[C@H](CO)N1C[C@H](C)[C@@H](CN(C)S(=O)(=O)c2cccs2)Oc2c(NC(=O)NC3CCCCC3)cccc2C1=O	?	i	?	?	i	?
CC(C)(C)C1CCc2c(sc(NC(=O)Cn3nnc(-c4ccccc4Cl)n3)c2C#N)C1 (configuration not stated)	nt	i	i	i	i	i
CC[C@@H](C)[C@H](CNC)NC[C@@H](Cc1cccc2ccccc12)NCCc1cccc(C(F)(F)F)c1	i	nt	?	?	i	23µM
Cc1csc(NC(=O)c2nc(-c3ccccc3)n(-c3ccccc3)n2)n1	?	i	i	?	i	?
COc1ccc(N2C3=[N+](CCCC3)CC2(C)O)cc1 (configuration not stated)	i	i	i	3.7µM	i	4.1µM
CCCNC(=O)C1(C)CCN(Cc2ccc(-c3ccccc3)o2)C1 (configuration not stated)	i	nt	i	?	i	23.1µM
O=C1CC(=Nc2ccc([N+](=O)[O-])cc2)NN1c1c(Cl)cc(Cl)cc1Cl	-74	nt	16µM	26µM	i	?
CC1CCCN(S(=O)(=O)c2ccc(NC(=O)Cc3ccc(S(=O)(=O)N4CCOCC4)s3)cc2)C1 (configuration not stated)	?	nt	i	18µM	i	?
O=C(c1cccc(Cl)c1)N1CCC(=O)N(C(COCc2ccccc2)Cc2ccccc2)CC1 (configuration not stated)	i	i	i	?	i	?
CCN(CC)S(=O)(=O)c1cccc(C(=O)NNC(=O)c2ccc3[nH]c(=O)c(=O)[nH]c3c2)c1	i	i	i	i	i	i
Cc1ccccc1Nc1c(-c2ccsc2)nc2c(C)cccn12	nt	i	?	21µM	i	16µM
Oc1cc(-c2cccnc2)cc2cccnc12	nt	i	?	nt	i	nt
CCOc1ccc(CCNC(=O)c2ccc(OCc3c(C)noc3C)cc2)cc1OCC	i	i	i	21µM	i	26µM
CCOC(=O)[C@]12CCCC=C1N(Cc1ccco1)C(=O)[C@H](CC(=O)NCC13CC4CC(CC(C4)C1)C3)C2	-55.4	nt	nt	?	nt	25.9µM
